Results as given in PubChem BioAssay (NCATS).
Inconclusive results are not listed. Calls of active or inactive are those of the source. Unless noted, calls come from the whole dose curve; as a rule, active = well fitted curve in the direction sought with a large enough effect; inconclusive = small, poorly fitted or top-dose-only effect, or another doubt; inactive = no such curve, though single readings can be large; an effect the other way counts as inactive or inconclusive.

Key:
[1] = AP1 Signaling Pathway (AID 357; active = well fitted curve in either direction with a large enough effect, not every such curve was filed as active;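 note: ME-180 reporter cells stimulated with EGF at its EC50 level; % is set by controls: 0 for no effect and ±100 for the full control effect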); conditions: ME-180 AP-1-bla reporter, EGF-induced, beta-lactamase ratio, 5 h; at 7.69 µM (top of the series) unless noted
Procedure, shortened: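 Modulation of EGF-driven AP-1 transcription was assessed with a beta-lactamase reporter in ME-180 cells. Compound and EC50 EGF were co-incubated 5 hours at 37 °C before 2.5-hour CCF4 loading at room temperature and dual-emission reading.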

[2] = biological target: Cytochrome P450 1A2 (Homo sapiens) (UniProt P05177); assay: p450-cyp1a2 (AID 410; calls by dose curve;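 note: -100% = full effect of reference inhibitor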)
Procedure, shortened: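 20nM CYP1A2, 100uM Luciferin-ME (=Km), 100mM KPO4; cpd 10 min RT; +NADPH regen, 60 min RT; stop/detect 20 min; luminescence. Normalized to furafylline 57 uM = full inhibition.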

[3] = Stat Signaling Pathway (AID 446; active = well fitted curve in either direction with a large enough effect, not every such curve was filed as active;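 note: ME-180 cervical cancer cells given 40 pM IL-6 alongside compound; SIE-controlled beta-lactamase reporter measured as 460/530 nm FRET emission ratio; % is set by controls: 0 for no effect and ±100 for the full control effect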)
Procedure, shortened: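 Compound effects on IL-6-induced STAT reporter activity were measured in ME-180 cells. After overnight culture, cells were co-treated with 40 pM IL-6 for 5 hrs before beta-lactamase substrate loading at room temperature.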

[4] = biological target: Glucocorticoid receptor (Homo sapiens) (UniProt P04150); assay: GR-GFP Redistribution (AID 450;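 active = compounds whose dose series gives a full or clear partial fitted curve of increased nuclear translocation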; note: potency is the fitted concentration of half-maximal effect); conditions: U2OS GR-GFP nuclear translocation, laser cytometry, 2 h
[5] = biological target: Glucocorticoid receptor (Homo sapiens) (UniProt P04150); assay: GR-EFC Redistribution (AID 451; calls by dose curve; note: potency is the fitted concentration of half-maximal effect); conditions: CHO-K1 GR-EFC translocation, beta-gal luminescence, 2 h
Procedure, shortened: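 Translocation of GR-ED fusion to nuclear EA restores b-gal, read by luminescence after 1 h room-temperature detection. Engineered CHO-K1 biosensor cells, 1,000/well, exposed 2 h at 37 C to titrations up to 46 uM final.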

[6] = biological target: Mitogen-activated protein kinase 10 (Mus musculus) (UniProt Q61831); assay: JNK3 AlphaScreen Assay (AID 530; active = well fitted curve in either direction with a large enough effect, not every such curve was filed as active;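 note: kinase came from lysate of stimulated human HepG2 cells; signal reports phosphorylation of biotinylated GST-cJun 1-79 at Ser73 with 10 µM ATP; % is set by controls: 0 for no effect and ±100 for the full control effect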)
Procedure, shortened: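 Kinase buffer: 20 mM Tris-HCl pH 7.6, 10 mM MgCl2, 1 mM DTT, 0.1 mM Na3VO4, 0.01% Tween-20; ATP 10 uM. Substrate biotin-GST-cJun(1-79), enzyme from activated HepG2 lysates. Detection by Ser73 phospho-antibody AlphaScreen.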

[7] = biological target: 3',5'-cyclic-AMP phosphodiesterase 4B (Homo sapiens) (UniProt Q07343); assay: qHTS Assay for Inhibitors of PDE-IV (AID 607; active = well fitted activation curve with a large enough effect in the main read-out, with a control signal flat, not every such curve was filed as active; note: % of control where 0% means no effect)
Procedure, shortened: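 ACTOne HEK293 cells carry a modified cAMP-gated CNG channel and express endogenous PDE4; plated 1000 cells/well, compounds up to 22.9 uM final. Membrane-potential dye fluorescence (ex 535/em 590) was read; parental cells received 10 uM forskolin + 100 uM RO 20-1724.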

[8] = biological target: Guanine nucleotide-binding protein G(i) subunit alpha-1 (Homo sapiens) (UniProt P63096); assay: qHTS Assay for Inhibitors of RGS12 GoLoco Motif Activity (Green Fluorophore) (AID 879);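 note: 0% = labeled peptide with Gαi1 and full inhibition = labeled peptide alone without protein; negative values mean loss of peptide binding seen as reduced polarization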
Procedure, shortened: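 A drop in FITC polarization marked displacement of the FITC-tagged RGS12 GoLoco peptide (10 nM) from Gαi1 (50 nM). Compounds were incubated 10 min at room temperature in Tris pH 7.5 buffer containing 150 mM NaCl, 0.1 mM GDP and 0.05% NP40; unlabeled peptide titration served as control.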

[9] = biological target: Cytochrome P450 3A4 (Homo sapiens) (UniProt P08684); assay: qHTS Assay for Inhibitors and Substrates of Cytochrome P450 3A4 (AID 884); note: % is set by controls: 0 for no effect and ±100 for the full control effect; nearly all actives have a fitted effect of over 50% in size
Procedure, shortened: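 Luminescent readout of luciferin produced by CYP3A4 (20 nM) dealkylation of Luciferin-PPXE, 25 uM (its KM). NADPH-driven reaction ran 60 min at RT after 10 min compound preincubation; data scaled to 57 uM ketoconazole as 100% inhibition.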

[10] = qHTS Assay for Identification of Small Molecule Agonists for Hypoxia Response Element Signaling Pathway (AID 914; active = well fitted activation curve with a large enough effect in the signal ratio, with a control signal flat, not every such curve was filed as active; the % refers to the signal ratio; note: % of control where 0% means no effect); conditions: ME-180 (cervical carcinoma) HRE-bla reporter, beta-lactamase ratio, CoCl2, 17 h; activation: active compounds read high
Procedure, shortened: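 Positive modulation of EC50 CoCl2-induced hypoxia response element signaling is measured in ME-180 cells with a beta-lactamase reporter. Compounds are titrated, incubation runs 17 hours, and %Activity derives from the blue/green ratio.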

[11] = qHTS Assay for Identification of Small Molecule Agonists for Thrombopoietin (TPO) Signaling Pathway (AID 917); note: % is set by controls: 0 for no effect and ±100 for the full control effect
Procedure, shortened: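 Stimulation at the TPO EC50 (26 pM final) was used to detect activators. Ba/F3 mouse cells bearing human TPO receptor and a luciferase reporter under the Glycoprotein IIb promoter were exposed to compounds for 24 hrs at 37 C.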

[12] = biological target: Muscarinic acetylcholine receptor M1 (Rattus norvegicus) (UniProt P08482); assay: qHTS Assay for Antagonists of Acetylcholine Muscarinic M1 Receptor: Measurement of IP-One Response (AID 944); note: nearly all actives have a fitted effect of over 75% in size
Procedure, shortened: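 Read-out: HTRF competition between d2-IP1 and Eu-cryptate anti-IP1 antibody, emission 620 and 665 nm. Stimulus was carbachol, EC80 (200 nM), for 30 min in M1-CHO cells (rat receptor), after 10 min compound pre-treatment.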

[13] = biological target: Pyruvate kinase (Leishmania mexicana) (UniProt Q27686); assay: qHTS Validation Assay for Inhibitors of Leishmania Mexicana Pyruvate Kinase (AID 945);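 note: 0% = DMSO only neutral control wells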
Procedure, shortened: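 qHTS eight-point titrations against 0.2 nM LmPYK (E451W) in imidazole buffer pH 7.2 with 0.5 mM PEP, 0.1 mM ADP; 1 h, room temperature. Readout: PKLight luminescence, normalized to neutral DMSO wells.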

[14] = biological target: Pyruvate kinase PKM (Homo sapiens) (UniProt P14618); assay: qHTS Assay for Activators of Human Muscle Pyruvate Kinase (AID 954; active = well fitted curve in the direction sought with a large enough effect, not every such curve was filed as active;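 note: 0% = uninhibited enzyme and -100% = no enzyme or full thiadiazolimine inhibition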)
Procedure, shortened: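 A coupled luminescent readout tracked ATP made from ADP by purified PKM2. Final conditions included 0.1 nM enzyme, PEP and ADP at 0.5 and 0.1 mM, pH 7.2 imidazole buffer with BSA, and a one-hour room-temperature reaction.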

[15] = biological target: Alpha-galactosidase A (Homo sapiens) (UniProt P06280); assay: Counterscreen for Glucocerebrosidase Inhibitors: qHTS Assay for Human alpha-Galactosidase at pH 4.5 (AID 992); note: 0% is about no effect
Procedure, shortened: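 Citrate buffer pH 4.5, Tween-20 0.005%. Enzyme 2 nM, substrate 80 uM, 20 min RT. Stop pH 10. Fluorescence Ex 365/Em 440. AC50 by Hill fit.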

[16] = biological target: alpha-glucosidase (Oryza sativa, rice) (UniProt Q653V4); assay: Counterscreen for Glucocerebrosidase Inhibitors: qHTS Assay for Rice alpha-Glucosidase at pH 5.0 (AID 997);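 note: 0% = full activity with enzyme and -100% = basal without enzyme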
Procedure, shortened: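 Endpoint fluorogenic assay at pH 5.0: compounds (0.7 nM to 77 uM) titrated against 4 nM rice enzyme and 400 uM 4-MU-alpha-glucoside for 20 min at room temperature; NaOH/glycine stop, read ex 365/em 440 nm, Hill-fitted AC50.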

[17] = biological target: DNA repair nuclease/redox regulator APEX1 (Homo sapiens) (UniProt P27695); assay: qHTS Validation Assay for Inhibitors of the Human Apurinic/apyrimidinic Endonuclease 1 (APE1) (AID 1705)
Procedure, shortened: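 Fluorogenic double-stranded THF abasic-site substrate (5'-TAMRA/3'-BHQ-2), 50 nM final. Enzyme preincubated with compound 15 min at room temperature, then substrate added. Kinetic fluorescence (ex 525/em 598 nm) read three times at 60 s intervals; activity taken as third-minus-first read difference.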

[18] = Counterscreen for APE1 Inhibitors: Fluorescent Dye Displacement Validation Assay (AID 1707);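 note: plate controls were ThO with dsDNA and no compound for no effect and ThO without dsDNA for full effect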
Procedure, shortened: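 Signal: ThO fluorescence (ex 480 nm/em 540 nm) on binding 50 nM dsDNA; displacement by test compound reduces it. Conditions: 250 nM dye, 50 mM Tris-HCl pH7.5, 2 mM MgCl2, 50mM NaCl, 0.01% Tween-20.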

[19] = qHTS for differential inhibitors of proliferation of Plasmodium falciparum line 7G8 (AID 1815);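 note: parasite growth measured after three days of incubation; plate controls were vehicle wells for no effect and reference inhibitor wells for full effect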
[20] = qHTS for differential inhibitors of proliferation of Plasmodium falciparum line GB4 (AID 1816); conditions: Potency: Plasmodium falciparum GB4 proliferation inhibition;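 note: parasite growth measured after 72 h incubation; 0% = vehicle DMSO and -100% = reference inhibitor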
[21] = qHTS for differential inhibitors of proliferation of Plasmodium falciparum line 3D7 (AID 1876);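 note: parasite growth measured after three days of culture; 0% = vehicle wells and -100% = reference inhibitor wells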
[22] = qHTS for differential inhibitors of proliferation of Plasmodium falciparum line D10 (AID 1877);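 note: parasites grown with compound for 72 h before DNA staining; plate controls were vehicle wells for no effect and reference inhibitor wells for full effect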
[23] = qHTS for differential inhibitors of proliferation of Plasmodium falciparum line Dd2 (AID 1882); conditions: Potency: Plasmodium falciparum Dd2 proliferation inhibition;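 note: compound exposure of 72 h on infected erythrocytes; plate controls were DMSO vehicle for no effect and 0.29 µM artemisinin for full effect; nearly all actives have a fitted effect of over 65% in size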
Procedure, shortened: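 RBC culture, 0.3% parasitemia / 2.5% Hct final; cpd added by pin tool in DMSO; 72 h, 37 C, 5% CO2; lysis buffer + SYBR Green I, o/n RT dark; FI 485/535; norm. to artemisinin 0.29 uM and DMSO.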

[24] = qHTS for differential inhibitors of proliferation of Plasmodium falciparum line W2 (AID 1883); conditions: Potency: Plasmodium falciparum W2 proliferation inhibition;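 note: parasites grown with compound for 72 h before lysis and staining; 0% = vehicle wells and -100% = control inhibitor wells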
[25] = qHTS for differential inhibitors of proliferation of Plasmodium falciparum line HB3 (AID 1886); conditions: Potency: Plasmodium falciparum HB3 proliferation inhibition;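 note: parasites grown with compound for 72 h before SYBR Green readout; plate controls were vehicle for no effect and reference inhibitor for full effect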
[26] = qHTS Assay for Modulators of Human Peripheral Myelin Protein 22 (PMP22) Expression/Activity (AID 1967; active = well fitted curve in the direction sought with a large enough effect in the signal ratio; the % refers to the signal ratio;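 note: 0% = untreated cells and 100% end not stated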)
Procedure, shortened: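 Mouse MSC80 Schwann cells carrying Pmp22 promoter–green click beetle luciferase plus EF-alpha–red luciferase control, dosed 24 h at 37 °C. Dual-filter luminescence, overlap-corrected; %Activity from green/red ratio normalised to untreated cells, concentration-response curves fitted.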

[27] = biological target: Ferritin light chain (Equus caballus) (UniProt P02791); assay: qHTS Validation Assay for Identification of Novel General Anesthetics (AID 2323); note: % is set by controls: 0 for no effect and ±100 for the full control effect
Procedure, shortened: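 Horse-spleen apoferritin (10 uM) in PBS with 50% saturated 1-aminoanthracene; compounds pin-transferred, 10 min at room temperature. Fluorescence read at 380/535 nm, normalized to free 1-AMA and 1-AMA/apoferritin values; four-parameter Hill fit.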

[28] = biological target: ATP-dependent DNA helicase Q1 (Homo sapiens) (UniProt P46063); assay: qHTS Validation Assay for Inhibitors of RecQ-Like Dna Helicase 1 (RECQ1) (AID 2353);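 note: plate controls were DMSO vehicle for no effect and enzyme-free control for full effect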
Procedure, shortened: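 RECQ1T1 50 nM; forked duplex (20 bp + 30-nt ss tails) 200 nM, ATP 2 mM final; pH 8.0, 2 mM MgCl2, 2.5 ug/ml poly(dI-dC); 15 min compound preincubation; discontinuous kinetic read over 2 h at RT.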

[29] = biological target: RecQ-like DNA helicase BLM (Homo sapiens) (UniProt P54132); assay: qHTS Validation Assay for Inhibitors of Bloom's syndrome helicase (BLM) (AID 2364);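 note: plate controls were DMSO vehicle for no effect and enzyme-free control for full effect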
Procedure, shortened: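 Forked 20-bp duplex substrate (200 nM, TAMRA/BHQ-2) plus 2 mM ATP added after 15 min compound preincubation with 50 nM enzyme, pH 8.0, poly(dI-dC) 2.5 ug/ml. Strand separation followed by fluorescence (525/598 nm) over 2 h, normalized to enzyme-free and DMSO controls.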

[30] = Validation screen for small molecules that induce DNA re-replication in MCF 10A normal breast cells (AID 463097); note: 0% is about no effect; nearly all actives have a fitted effect of over 60% in size
Procedure, shortened: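 MCF 10A cells exposed to compound 48 hr at 37 C, 5% CO2, then Hoechst-stained 40 min. Laser-scanning imaging of nuclear DNA content (405 nm ex, 500-530 nm em); re-replication scored as rise in nuclei with elevated fluorescence intensity.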

[31] = Quantitative high throughput screen for delayed death inhibitors of the malarial parasite plastid, 96 hour incubation (AID 488745);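 note: luciferase-expressing P. falciparum in erythrocytes at 2% hematocrit and 0.1% parasitemia; % is set by controls: 0 for no effect and ±100 for the full control effect; nearly all actives have a fitted effect of over 70% in size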
Procedure, shortened: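 Luciferase-expressing P. falciparum, infected RBCs 2% Hct/0.1% parasitemia (final); 96 h cpd exposure, 37 C, 5% CO2; RPMI 1640 + 0.5% Albumax, bicarbonate, gentamycin. Readout: luminescence loss = growth inhibition.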

[32] = Quantitative high throughput screen for delayed death inhibitors of the malarial parasite plastid, 48 hour incubation (AID 488752); note: % is set by controls: 0 for no effect and ±100 for the full control effect; nearly all actives have a fitted effect of over 65% in size
Procedure, shortened: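 Luciferase-expressing P. falciparum in RBCs, 2% Hct, 0.1% parasitemia final; RPMI 1640 + 0.5% Albumax; 48 h, 37 C, 5% CO2; luminescence readout, signal drop = growth inhibition.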

[33] = biological target: M-phase phosphoprotein 8 (Homo sapiens) (UniProt Q99549); assay: qHTS Validation Assay for Inhibitors for MPP8 Chromodomain Interactions with Methylated Histone Tails (AID 488949); note: top concentration of the series differs between compounds; % is set by controls: 0 for no effect and ±100 for the full control effect; nearly all actives have a fitted effect of over 55% in size
Procedure, shortened: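 MPP8 (50 nM) was pre-bound to 50 nM biotinylated H3(1-18)K9me3 peptide in PBS pH 7.4 with 0.01% Tween-20. Compounds were then added for 30 min at room temperature, and complex disruption was read by AlphaScreen with streptavidin donor and nickel-chelate acceptor beads.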

[34] = biological target: Transient receptor potential cation channel subfamily V member 1 (Homo sapiens) (UniProt Q8NER1); assay: HTS Assay for Compounds that Act as Enhancers of the Vanilloid Receptor 1 (AID 488979); note: 0% is about no effect
Procedure, shortened: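 Calcium influx kinetics via Fluo-8 (480/520 nm) in TRPV1-expressing cells, 2000/well cultured overnight at 35.5C. Compound-alone read 3 min (agonist phase), followed by EC20 capsaicin challenge for 2 min (enhancer phase).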

[35] = biological target: Thyrotropin receptor (Homo sapiens) (UniProt P16473); assay: qHTS Assay for Antagonists of the Thyroid Stimulating Hormone Receptor (AID 488980); note: 0% is about no effect
Procedure, shortened: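 TSHR-transfected HEK293 cells (2000/well) in HEPES-buffered HBSS with 70 uM RO 20-1724 were stimulated with 4 nM TSH (EC80, final) in the presence of compound. cAMP was measured by HTRF competition after lysis and 30 min at RT.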

[36] = biological target: Thyrotropin-releasing hormone receptor (Homo sapiens) (UniProt P34981); assay: qHTS for Small Molecule Agonists and Allosteric Enhancers of Human TRH Receptor: Validation Screen for Agonists (AID 493127;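 active = calcium activation more than 3 SD above the typical response in the agonist read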;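 note: intracellular calcium rise by fluo-8 fluorescence before TRH EC20 addition; 0% is about no effect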); conditions: TRH receptor agonist cell assay; at 2 µM; active compounds read high
Procedure, shortened: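 Read-out: intracellular calcium release measured kinetically by FDSS (fluo-8, ex 480/em 530 nm), 1 reading/s after a 10-cycle baseline. TRHR cells, 2000/well, cultured 18 h at 33.5C, dye-loaded at room temp. Compound-evoked positive calcium signal flags agonists.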

[37] = biological target: Galactokinase (Homo sapiens) (UniProt P51570); assay: qHTS Validation Assay for Inhibitors of Human Galactokinase (GALK) (AID 493189); note: 0% is about no effect
Procedure, shortened: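 GALK (5 nM) with 35 uM ATP and 100 uM galactose in HEPES pH 8.0 with MgCl2, NaCl, DTT and BSA. Reaction ran 1 h at room temperature. Residual ATP read by Kinase-Glo Plus luminescence.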

Sequence of Glucocorticoid receptor (Homo sapiens) (P04150 whole entry, looked up, the tested form may be a part): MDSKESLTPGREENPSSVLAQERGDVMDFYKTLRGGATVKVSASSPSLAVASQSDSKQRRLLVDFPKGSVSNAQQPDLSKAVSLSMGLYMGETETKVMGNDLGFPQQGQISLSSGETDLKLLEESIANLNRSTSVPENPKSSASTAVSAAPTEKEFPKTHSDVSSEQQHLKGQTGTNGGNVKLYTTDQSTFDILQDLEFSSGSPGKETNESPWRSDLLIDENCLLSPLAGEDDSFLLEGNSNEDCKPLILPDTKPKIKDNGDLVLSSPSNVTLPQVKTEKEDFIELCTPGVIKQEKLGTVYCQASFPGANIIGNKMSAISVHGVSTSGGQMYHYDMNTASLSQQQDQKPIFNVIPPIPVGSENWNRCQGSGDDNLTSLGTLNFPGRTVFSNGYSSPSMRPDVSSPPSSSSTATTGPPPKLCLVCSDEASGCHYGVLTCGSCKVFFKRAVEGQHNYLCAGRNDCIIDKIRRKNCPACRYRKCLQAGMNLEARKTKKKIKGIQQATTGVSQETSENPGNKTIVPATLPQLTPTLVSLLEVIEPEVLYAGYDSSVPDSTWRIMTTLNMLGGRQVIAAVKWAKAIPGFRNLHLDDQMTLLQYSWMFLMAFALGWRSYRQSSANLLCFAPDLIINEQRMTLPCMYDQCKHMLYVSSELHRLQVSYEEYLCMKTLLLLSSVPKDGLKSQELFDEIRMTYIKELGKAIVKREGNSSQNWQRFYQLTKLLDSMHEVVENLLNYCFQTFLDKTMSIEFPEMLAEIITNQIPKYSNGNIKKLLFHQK
Sequence of Galactokinase (Homo sapiens) (P51570 whole entry, looked up): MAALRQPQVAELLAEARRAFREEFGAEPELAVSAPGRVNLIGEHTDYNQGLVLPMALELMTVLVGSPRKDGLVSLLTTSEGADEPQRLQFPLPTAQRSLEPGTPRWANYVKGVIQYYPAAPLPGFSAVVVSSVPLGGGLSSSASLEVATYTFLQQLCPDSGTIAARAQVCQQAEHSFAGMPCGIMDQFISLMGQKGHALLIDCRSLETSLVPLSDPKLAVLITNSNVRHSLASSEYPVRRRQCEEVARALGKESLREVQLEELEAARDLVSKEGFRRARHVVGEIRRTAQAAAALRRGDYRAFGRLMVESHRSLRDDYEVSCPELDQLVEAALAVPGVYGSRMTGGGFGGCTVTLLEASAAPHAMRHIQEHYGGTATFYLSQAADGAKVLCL
Sequence of Thyrotropin-releasing hormone receptor (Homo sapiens) (P34981 whole entry, looked up): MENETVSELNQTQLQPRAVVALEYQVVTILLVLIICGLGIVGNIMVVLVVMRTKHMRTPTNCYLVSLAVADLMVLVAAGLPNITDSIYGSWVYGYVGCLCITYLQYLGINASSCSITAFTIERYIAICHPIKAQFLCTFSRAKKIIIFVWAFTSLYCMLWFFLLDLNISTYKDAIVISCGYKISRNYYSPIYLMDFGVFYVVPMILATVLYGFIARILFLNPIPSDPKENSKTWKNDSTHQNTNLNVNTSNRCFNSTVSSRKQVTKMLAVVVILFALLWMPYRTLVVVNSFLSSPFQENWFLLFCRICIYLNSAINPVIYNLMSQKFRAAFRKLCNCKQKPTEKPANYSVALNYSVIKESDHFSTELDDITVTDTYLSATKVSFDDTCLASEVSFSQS
Sequence of 3',5'-cyclic-AMP phosphodiesterase 4B (Homo sapiens) (Q07343 whole entry, looked up): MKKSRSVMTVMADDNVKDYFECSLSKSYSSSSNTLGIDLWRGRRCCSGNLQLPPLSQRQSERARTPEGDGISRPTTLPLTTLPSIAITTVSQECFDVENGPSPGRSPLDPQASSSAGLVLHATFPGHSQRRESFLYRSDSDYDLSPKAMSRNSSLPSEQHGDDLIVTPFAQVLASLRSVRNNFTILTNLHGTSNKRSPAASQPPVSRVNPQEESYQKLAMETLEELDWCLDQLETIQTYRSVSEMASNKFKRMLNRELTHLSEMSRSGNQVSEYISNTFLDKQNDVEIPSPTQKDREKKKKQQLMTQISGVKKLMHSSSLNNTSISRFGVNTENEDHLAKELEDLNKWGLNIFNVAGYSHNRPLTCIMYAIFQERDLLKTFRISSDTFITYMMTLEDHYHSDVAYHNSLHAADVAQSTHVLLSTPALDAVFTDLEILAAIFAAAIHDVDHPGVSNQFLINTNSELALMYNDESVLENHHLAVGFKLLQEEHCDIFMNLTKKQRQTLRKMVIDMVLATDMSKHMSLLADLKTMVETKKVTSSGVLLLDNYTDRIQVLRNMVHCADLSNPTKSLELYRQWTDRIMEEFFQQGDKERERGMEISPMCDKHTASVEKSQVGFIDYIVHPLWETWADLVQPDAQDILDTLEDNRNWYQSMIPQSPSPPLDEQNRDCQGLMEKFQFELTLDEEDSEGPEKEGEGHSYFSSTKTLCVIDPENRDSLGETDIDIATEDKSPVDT
Sequence of Transient receptor potential cation channel subfamily V member 1 (Homo sapiens) (Q8NER1 whole entry, looked up): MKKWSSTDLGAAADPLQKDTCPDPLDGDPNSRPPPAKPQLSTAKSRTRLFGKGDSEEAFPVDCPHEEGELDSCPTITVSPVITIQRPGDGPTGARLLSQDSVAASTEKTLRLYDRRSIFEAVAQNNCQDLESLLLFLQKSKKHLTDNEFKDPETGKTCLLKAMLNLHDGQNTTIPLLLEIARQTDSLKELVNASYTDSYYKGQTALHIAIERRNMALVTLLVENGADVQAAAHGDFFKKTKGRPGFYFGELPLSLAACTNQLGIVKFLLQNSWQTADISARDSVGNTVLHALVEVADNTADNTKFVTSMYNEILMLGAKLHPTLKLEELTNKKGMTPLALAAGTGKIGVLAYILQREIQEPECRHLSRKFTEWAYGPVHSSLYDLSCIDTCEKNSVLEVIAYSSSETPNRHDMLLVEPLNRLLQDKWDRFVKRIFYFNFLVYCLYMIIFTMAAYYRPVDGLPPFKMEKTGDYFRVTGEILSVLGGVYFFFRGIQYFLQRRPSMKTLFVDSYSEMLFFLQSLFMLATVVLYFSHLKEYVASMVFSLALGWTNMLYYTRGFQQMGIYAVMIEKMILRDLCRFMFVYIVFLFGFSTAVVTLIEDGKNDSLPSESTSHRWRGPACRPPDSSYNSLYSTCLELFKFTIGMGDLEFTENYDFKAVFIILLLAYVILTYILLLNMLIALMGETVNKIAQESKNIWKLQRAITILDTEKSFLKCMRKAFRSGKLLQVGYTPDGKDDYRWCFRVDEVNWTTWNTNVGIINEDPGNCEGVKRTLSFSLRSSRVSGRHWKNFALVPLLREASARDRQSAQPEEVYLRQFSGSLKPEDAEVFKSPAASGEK
Sequence of Cytochrome P450 3A4 (Homo sapiens) (P08684 whole entry, looked up): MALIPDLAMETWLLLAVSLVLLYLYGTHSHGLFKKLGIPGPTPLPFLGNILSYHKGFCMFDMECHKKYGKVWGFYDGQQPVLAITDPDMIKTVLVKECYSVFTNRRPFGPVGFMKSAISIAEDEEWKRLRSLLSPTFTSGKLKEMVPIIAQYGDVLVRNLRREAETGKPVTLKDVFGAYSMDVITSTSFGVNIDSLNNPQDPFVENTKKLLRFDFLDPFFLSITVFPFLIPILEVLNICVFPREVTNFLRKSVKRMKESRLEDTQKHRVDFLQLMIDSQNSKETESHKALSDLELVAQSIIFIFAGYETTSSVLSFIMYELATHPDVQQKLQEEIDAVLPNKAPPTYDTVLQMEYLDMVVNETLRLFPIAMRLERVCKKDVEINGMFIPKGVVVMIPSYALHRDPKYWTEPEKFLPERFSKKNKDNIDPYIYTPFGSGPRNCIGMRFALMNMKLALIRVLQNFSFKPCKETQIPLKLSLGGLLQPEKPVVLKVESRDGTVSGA
Sequence of Muscarinic acetylcholine receptor M1 (Rattus norvegicus) (P08482 whole entry, looked up): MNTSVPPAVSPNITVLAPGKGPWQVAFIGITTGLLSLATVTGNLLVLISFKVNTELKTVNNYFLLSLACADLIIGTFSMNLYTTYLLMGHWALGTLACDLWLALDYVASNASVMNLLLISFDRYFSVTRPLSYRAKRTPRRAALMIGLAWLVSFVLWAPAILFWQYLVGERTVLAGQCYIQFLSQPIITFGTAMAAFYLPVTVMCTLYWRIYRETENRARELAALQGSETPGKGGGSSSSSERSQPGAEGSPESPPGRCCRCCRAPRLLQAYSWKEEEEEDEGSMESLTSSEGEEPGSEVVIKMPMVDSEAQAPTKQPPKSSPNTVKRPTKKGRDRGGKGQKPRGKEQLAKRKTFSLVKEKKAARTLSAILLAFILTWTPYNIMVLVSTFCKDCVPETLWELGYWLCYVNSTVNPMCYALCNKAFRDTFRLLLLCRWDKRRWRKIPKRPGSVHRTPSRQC
Sequence of ATP-dependent DNA helicase Q1 (Homo sapiens) (P46063 whole entry, looked up): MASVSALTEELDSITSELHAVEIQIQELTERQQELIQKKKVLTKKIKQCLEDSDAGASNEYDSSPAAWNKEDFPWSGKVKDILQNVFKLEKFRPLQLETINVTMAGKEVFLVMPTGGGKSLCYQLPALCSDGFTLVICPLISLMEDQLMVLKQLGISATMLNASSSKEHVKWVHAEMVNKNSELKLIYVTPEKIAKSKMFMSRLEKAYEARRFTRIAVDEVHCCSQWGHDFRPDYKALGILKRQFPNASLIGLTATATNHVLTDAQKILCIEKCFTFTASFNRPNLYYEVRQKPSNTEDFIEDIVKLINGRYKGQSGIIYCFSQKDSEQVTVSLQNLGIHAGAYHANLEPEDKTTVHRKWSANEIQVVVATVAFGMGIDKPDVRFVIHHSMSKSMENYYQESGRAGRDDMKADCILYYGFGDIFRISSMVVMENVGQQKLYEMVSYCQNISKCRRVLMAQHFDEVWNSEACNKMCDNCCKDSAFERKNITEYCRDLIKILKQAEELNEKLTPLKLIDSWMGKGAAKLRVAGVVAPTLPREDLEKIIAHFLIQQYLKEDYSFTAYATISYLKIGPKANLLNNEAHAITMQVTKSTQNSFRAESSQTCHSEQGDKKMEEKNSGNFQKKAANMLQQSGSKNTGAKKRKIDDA
Sequence of Ferritin light chain (Equus caballus) (P02791 2-175 limits assumed): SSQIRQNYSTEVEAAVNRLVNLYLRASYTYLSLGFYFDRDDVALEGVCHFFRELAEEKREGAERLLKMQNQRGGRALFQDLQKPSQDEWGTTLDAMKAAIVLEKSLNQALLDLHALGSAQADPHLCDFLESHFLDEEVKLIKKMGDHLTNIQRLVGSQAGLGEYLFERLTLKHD

O=S(=O)(O)C1CCNCC1
inactive: activity change, negative = inhibition [1] 5.14% [at 38 µM] | Potency [2] | outcome [3] | Potency [4] > 46 µM | Potency [5] > 46 µM | Potency [6] | Potency [7] | Potency [8] | Potency [9] | activation [10] 1.41% | outcome [11] | Potency [12] | outcome [13] | outcome [14] | outcome [15] | outcome [16] | Potency [17] | outcome [18] | Potency [19] | Potency [20] | Potency [21] | Potency [22] | Potency [23] | Potency [24] | Potency [25] | outcome [26] | outcome [27] | outcome [28] | Potency [29] | Potency [30] | Potency [31] | Potency [32] | Potency [33] | outcome [34] | outcome [35] | activation [36] 0.125% | outcome [37]
